Only some compounds are listed: those with a hit (about 7.9% of all), similar ones and a draw of the others.
SW480 rerep – inducers of DNA re-replication in SW480 colon cancer cells; SW480 DNA re-replication, Hoechst DNA content imaging, 48 h; Potency, µM (top dose mostly 46.1 µM), inactives show top-dose re-replication activation, most hits filed as activators; 340,000 tested, 1.8% active; further: % of control where 0% means no effect; nearly all actives have a fitted effect of over 55% in size
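SW480 cells exposed to compounds for 48 hr at 37 C, 5% CO2, then Hoechst-stained 40 min. Nuclear DNA content imaged by fluorescence scanning (405 nm excitation, 500-530 nm emission); re-replication scored as increased high-intensity nuclei.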
KB-V1 MDR tox – kills drug-selected multidrug resistant KB-V1 cells. KB-V1 MDR cells viability, CellTiter-Glo, 72 h. AID 1347076. 400,000 tested, 3.4% active. Potency, µM (titrated, usually from 46.1 µM), hits mostly cytotoxic; further: on the % scale 0 is the no-effect control and ±100 the full control effect; nearly all actives have a fitted effect of over 60% in size
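Readout: CellTiter-Glo luminescence, 10 min after addition. Cells: KB-V1 MDR subline, 72 h at 37 degrees C with compound. Analysis: corrected, normalized data fitted to concentration-effect curves.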
MCF10A rerep – DNA re-replication induction in MCF 10a cells. MCF 10A DNA re-replication, Hoechst nuclear intensity, 48 h. Potency, µM (highest dose often 46.1 µM), for inactives: at the highest dose activity, positive = re-replication, usual class: activators. 350,000 tested, 2.9% active. AID 624296; further: % of control where 0% means no effect; nearly all actives have a fitted effect of over 50% in size
HT1080 IDH1KD tx – kills HT-1080 cells with IDH1 knockdown; HT-1080 IDH1 knockdown viability, ATP luminescence, 48 h; Potency, µM (titrated, usually from 46.1 µM), without a hit: top-dose activity, negative = toxicity, actives largely listed as cytotoxic; 360,000 tested, 2% active; AID 686971;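 further: 0% = DMSO wells and -100% = cell-free medium wells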
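Cytotoxicity counter-line: IDH1KD HT-1080, 48 h, CellTiter-Glo. Curves classed by r2, magnitude and activity.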
KB-3-1 tox – kills parental KB-3-1 adenocarcinoma cells | KB-3-1 viability, CellTiter-Glo ATP luminescence, 72 h | Potency, µM (top dose mostly 46.1 µM), most hits filed as cytotoxic | 400,000 tested, 1.4% active; further: on the % scale 0 is the no-effect control and ±100 the full control effect; nearly all actives have a fitted effect of over 60% in size
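Multi-concentration cytotoxicity screen in KB-3-1 cells grown in DMEM lacking phenol red with 10% FBS. After 72 h at 37 °C with compound, ATP-dependent luminescence was recorded.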
HT1080NT lethal – kills 2HG-producing HT-1080-NT fibrosarcoma cells; Potency, µM (highest dose often 46.1 µM), for the others: at the top dose activity, negative = less viability, hits mostly cytotoxic; 360,000 tested, 1.6% active; HT-1080-NT fibrosarcoma viability, CellTiter-Glo ATP luminescence, 48 h; AID 686970;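 further: NT is the 2HG producing partner of a matched IDH1 knockdown line; 0% = DMSO-treated cells and -100% = media-only wells without cells; nearly all actives have a fitted effect of over 55% in size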
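Read-out is CellTiter-Glo luminescence after 10 minutes at room temperature, following 48 hours' compound treatment of HT-1080-NT cells (750 cells/well, RPMI, 5% FBS, 37 degrees C).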
* = called active by the depositor; i = inactive; u = inconclusive; x = no result shown; [ ] = another dose, or the depositor's remark. The call rests on the fitted dose curve; in most records, active means well fitted curve in the direction sought with a large enough effect; inconclusive means small, poorly fitted or top-dose-only effect, or another doubt; inactive means no such curve, though single readings can be large; an effect the other way counts as inactive or inconclusive. Potency means the concentration at half of the fitted maximal effect.

SMILES	SW480 rerep	KB-V1 MDR tox	MCF10A rerep	HT1080 IDH1KD tx	KB-3-1 tox	HT1080NT lethal
O=C(NN=Cc1cccc2ccccc12)C(=O)NN=Cc1cccc2ccccc12	u	i	2.31µM*	6.9%	u	-2.0%
COc1ccc(-c2ccccc2)cc1NC(=O)[C@@H]1O[C@H](CO)[C@@H](O)[C@H]1O	x	i	x	11.9%	i	5.1%
CCOC(=O)Nc1oc2ccccc2c(=O)c1CN1CCOCC1	-4.2%	i	16.4µM*	-8.9%	i	-12.0%
CCCCc1nn2c(=O)cc(COC(=O)c3ccco3)nc2s1	x	u	x	x	i	x
O=C(Nc1ccc2nc3n(c(=O)c2c1)CCCC3)c1cc([N+](=O)[O-])ccc1F	14.6µM*	16.4µM*	14.6µM*	u	i	-19.8%
CN(C)C1=NC[C@H](Cc2ccccc2)N1CCCC1CCCC1	u	i	1.3%	u	i	20.6µM*
CCOc1cc(/C=N\O)cc(Cl)c1OCC	-2.4%	i	0.2%	-2.6%	i	-11.6%
O=C(CSc1nc(-c2ccccc2)nn1C(=O)c1ccccc1)Nc1cccc([N+](=O)[O-])c1	-7.9%	20.6µM*	4.7%	1.9%	u	-0.8%
COC(=O)c1sc(S(=O)(=O)N2CCCCC2)c(C(=O)OC)c1C	3.5%	u	-0.8%	-17.0%	i	-6.5%
O=C1/C(=C/c2ccncc2)SC(=S)N1Nc1ccccc1	u	i	u	5.8µM*	i	u
Cc1ccc(C(C)C)c(OCCSc2nc(-c3cccs3)nc3cc(=O)[nH]n23)c1	x	i	x	x	i	x
CC(C)(C)c1ccc(-c2nnc(NC(=O)Nc3ccc4ccccc4c3)s2)cc1	x	i	x	x	u	x
COc1ccc(CCNc2cc(-c3ccccc3)nc3ncnn23)cc1	-43.2%	2.59µM*	-3.5%	-13.2%	u	0.0%
O=CN1CCN(c2c([N+](=O)[O-])c(=O)oc3ccccc23)CC1	-13.9%	i	3.0%	0.0%	i	-0.8%
O=C(Cc1cccs1)Nc1nc(-c2ccc(F)cc2F)cs1	u	u	u	u	23.1µM*	-14.6%
Oc1ccc(Nc2nc(N3CCCC3)c3ccccc3n2)cc1	u	i	u	u	9.2µM*	u
Cn1c(=O)c2c(nc(Sc3ncccn3)n2Cc2ccc(Cl)cc2)n(C)c1=O	-1.3%	i	7.4%	-11.7%	i	-3.4%
COc1ccccc1CCN1CCCC(CN(C)Cc2ccc(OCCO)cc2)C1 (configuration not stated)	u	i	20.6µM*	-15.4%	i	-15.3%
CCOC(=O)c1c(NC(=O)CC2Nc3ccccc3NC2=O)sc(C)c1C (configuration not stated)	u	i	u	-9.8%	i	-4.9%
CCn1c2ccccc2c2cc(CNCCCN3CCOCC3)ccc21	u	i	18.3%	20.6µM*	i	u
O=C(Nc1cccc(Cl)c1)Nc1ccccc1-n1ccnc1	0.1%	i	-2.9%	-16.0%	i	-5.7%
CCOC(=O)C1=C(CS(=O)(=O)c2ccc(OC)c(Cl)c2)NC(=O)NC1c1cccc(OC)c1 (configuration not stated)	x	i	x	x	i	x
O=C(CN1CCN(CCC(=O)Nc2ccccc2F)CC1)Nc1ccc(F)cc1	-3.7%	i	26.4%	-2.5%	i	0.3%
Cc1ccccc1Nc1nc(N)nc(CSc2nc3ccccc3s2)n1	-4.1%	16.4µM*	23.3%	6.1%	i	6.9%

High-throughput results: PubChem BioAssay, National Center for Advancing Translational Sciences (NCATS)
